From PubChem BioAssay
Activity calls are given as the source filed them.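 The calls were made as follows, unless noted: active = fluorescence slope after compound addition differing from the mean of all screened samples at 99.7% confidence, in either direction; inactive = the rest.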

How the values were obtained:
[1] = inhibitors of TNFa-induced NFkB p65 translocation, primary screen, imaging, HUVEC, MLSMR starter and 10KST1 sets (AID 438;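 active = inhibition above 20% together with a positive visual image hit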;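 also: compound added about 3h40 before a 20 min TNFalpha stimulation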;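 as to inhibition: signal is the nuclear over cytoplasmic p65 intensity ratio per well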); conditions: HUVEC TNFa-induced p65 nuclear translocation; cell count: measured here: nuclei count (cytotoxicity indicator), at 2.08 µM; inhibition: at 2 µM, stronger effect = higher value, 0% TNFa-plus-vehicle, 100% no-TNFa wells
[2] = inhibitors of E-selectin induction by TNFa, primary screen, imaging, HUVEC, immunofluorescence, MLSMR starter and 10KST1 sets (AID 487;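 active = visually confirmed hit in the image check and inhibition above 20%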;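 as to inhibition: signal is fraction of cell area covered by stained E-selectin grains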;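 as to nuclei count: 100% = median nuclei count of all wells on the same plate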); conditions: HUVEC TNFalpha-induced E-selectin immunofluorescence imaging, at 2 µM; inhibition: stronger effect = higher value; nuclei count: measured here: cell number, toxicity
[3] = DUSP6 inhibitors restoring Erk phosphorylation by chemical complementation, primary imaging in DUSP6-transfected HeLa (AID 609;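 active = compounds giving at least 50% inhibition in the cell-based MKP-3 phosphatase rescue imaging test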;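 as to inhibition: phospho-Erk level distribution per well compared with pooled transfected vehicle control wells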); conditions: HeLa MKP-3 transfected, phospho-Erk imaging KS statistic, at 10 µM, cells stimulated with TPA for 15 min
[4] = biological target: Dual specificity protein phosphatase 6 (Homo sapiens) (UniProt Q16828); experiment: as above; conditions: HeLa MKP-3 transfected, phospho-Erk imaging KS statistic; at 10 µM; stronger effect = higher value; cells stimulated with TPA for 15 min
Chain of Dual specificity protein phosphatase 6 (Homo sapiens) (Q16828 whole entry, looked up): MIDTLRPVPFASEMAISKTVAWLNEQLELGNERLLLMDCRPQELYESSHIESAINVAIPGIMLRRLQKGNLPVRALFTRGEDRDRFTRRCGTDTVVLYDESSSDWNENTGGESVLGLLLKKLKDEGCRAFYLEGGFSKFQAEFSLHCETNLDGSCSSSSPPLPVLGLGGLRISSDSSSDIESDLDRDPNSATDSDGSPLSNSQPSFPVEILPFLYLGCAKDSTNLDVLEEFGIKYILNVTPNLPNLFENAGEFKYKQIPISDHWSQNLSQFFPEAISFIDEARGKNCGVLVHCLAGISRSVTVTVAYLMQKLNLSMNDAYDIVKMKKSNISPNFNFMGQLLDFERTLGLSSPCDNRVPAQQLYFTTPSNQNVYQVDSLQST

[5] = biological target: Voltage-gated potassium channel subunit beta-2 (Rattus norvegicus) (UniProt P62483); experiment: KvBeta enzyme negative modulators, primary screen, biochemical, NADPH fluorescence (AID 622;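 active = fluorescence slope higher than the sample average by over 3 SD, cut at about -0.22 in these data, passing the limit was not always enough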;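 also: slope of raw intensity against log time taken from 70 to 1610 s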); conditions: recombinant KvBeta, 4-cyanobenzaldehyde reduction, at 10 µM, stronger effect = higher value
Chain of Voltage-gated potassium channel subunit beta-2 (Rattus norvegicus) (P62483 whole entry, looked up): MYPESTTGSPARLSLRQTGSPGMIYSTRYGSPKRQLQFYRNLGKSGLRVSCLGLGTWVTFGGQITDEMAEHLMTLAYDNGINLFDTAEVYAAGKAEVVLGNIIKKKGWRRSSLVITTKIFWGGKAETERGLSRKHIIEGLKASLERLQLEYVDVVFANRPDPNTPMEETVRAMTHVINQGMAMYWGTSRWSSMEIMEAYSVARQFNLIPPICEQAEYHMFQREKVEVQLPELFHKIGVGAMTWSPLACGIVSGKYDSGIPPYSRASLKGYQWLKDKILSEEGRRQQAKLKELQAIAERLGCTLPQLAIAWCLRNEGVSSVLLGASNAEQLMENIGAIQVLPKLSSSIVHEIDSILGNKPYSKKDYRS

[6] = biological target: Voltage-gated potassium channel subunit beta-2 (Rattus norvegicus) (UniProt P62483); experiment: KvBeta positive modulators, primary screen, biochemical, NADPH fluorescence (AID 623;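 active = NADPH fluorescence slope more negative than the mean of all samples by about 3 SD, 99.7% confidence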;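 also: fluorescence intensity change per second fitted from 20 to 320 s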); conditions: Recombinant KvBeta, NADPH fluorescence decrease slope, 10 min; at 10 µM; stronger effect = lower value
[7] = biological target: Alpha-2C adrenergic receptor (Homo sapiens) (UniProt P18825); experiment: modulators of alpha2C/GIRK thallium flux, primary screen, cell-based, HEK293 alpha2C/GIRK1/2 (AID 624); conditions: thallium flux BTC fluorescence, at 10 µM, actives lie on both sides;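 also: slope of fluorescence ratio to pre-addition baseline per second over 15 to 24 s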
Chain of Alpha-2C adrenergic receptor (Homo sapiens) (P18825 whole entry, looked up): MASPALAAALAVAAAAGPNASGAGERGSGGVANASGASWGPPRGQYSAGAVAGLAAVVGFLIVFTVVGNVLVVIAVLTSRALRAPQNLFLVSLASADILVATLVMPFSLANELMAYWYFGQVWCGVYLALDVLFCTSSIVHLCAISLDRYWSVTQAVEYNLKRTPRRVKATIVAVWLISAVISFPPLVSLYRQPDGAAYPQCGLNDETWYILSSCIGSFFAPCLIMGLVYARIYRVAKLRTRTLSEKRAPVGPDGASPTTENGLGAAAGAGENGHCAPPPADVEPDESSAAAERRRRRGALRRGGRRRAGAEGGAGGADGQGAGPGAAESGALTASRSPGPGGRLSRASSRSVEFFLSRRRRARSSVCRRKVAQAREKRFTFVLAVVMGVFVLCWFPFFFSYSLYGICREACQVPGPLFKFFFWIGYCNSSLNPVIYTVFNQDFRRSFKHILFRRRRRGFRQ

[8] = inhibitors of Chlamydomonas gravitaxis, primary screen, whole organism, Chlamydomonas reinhardtii, WT vs cilia-less mutant, absorbance, 96-well (AID 463189;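 active = inhibition at or above 50% relative to wild type and mutant plate controls; inactive = inhibition below 50%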;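 also: 0% = wild type cc124 cells in DMSO and 100% = ciliumless bld1 mutant cells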); conditions: OD600 absorbance, 2 days, at 10 µM, stronger effect = higher value
[9] = measured here: cell density z-score
[10] = measured here: nuclear c-Myc green intensity z-score
[11] = measured here: nuclear pErk red intensity z-score, stronger effect = higher value

Compound | cell count [1] | inhibition [1] | inhibition [2] | nuclei count [2] | z-score [3, 9] | z-score [3, 10] | z-score [3, 11] | inhibition [4] | fluorescence slope [5] | NADPH fluorescence slope [6] | slope [7] | inhibition [8]
COc1ccc(CNC(=O)[C@H](C)NC(=O)C2CCN(S(=O)(=O)c3ccc(C)cc3)CC2)cc1 | 299 | 10.2% (inactive) | -34.1% (inactive) | 110% | -1.17 | 1.31 | 0.673 | -3.5% (inactive) | -0.475 (inactive) | -9.4e-05 (inactive) | 0.00578 (inactive) | -1.92% (inactive)
CCCc1cc(=O)oc2c(CN3CCN(C)CC3)c(O)c(Cl)cc12 | 332 | 1.4% (inactive) | 4.8% (inactive) | 163% | 1.29 | -0.833 | -1.37 | 1.6e-07% (inactive) | -0.229 (inactive) | -1.7e-05 (inactive) | 0.00587 (inactive) | -8.3% (inactive)
O=C(NCCCn1ccnc1)C(Cc1ccccc1)N1C(=O)c2ccccc2C1=O (stereo not drawn) | 340 | -6.9% (inactive) | -73.9% (inactive) | 125% | 0.63 | -0.478 | -0.334 | 1.6e-07% (inactive) | -0.46 (inactive) | -0.000126 (inactive) | 0.00809 (inactive) | 3.02% (inactive)
O=C1C2ON(c3ccccc3)C(c3ccncc3)C2C(=O)N1c1ccccc1 (stereo not drawn) | 359 | -4.2% (inactive) | -13.9% (inactive) | 147% | 0.798 | -1.22 | 0.675 | -14% (inactive) | -0.419 (inactive) | -0.000134 (inactive) | 0.00494 (inactive) | 5.79% (inactive)
CCCSc1nc(C)c(CC(=O)O)c(=O)[nH]1 | 381 | -7.9% (inactive) | -71.2% (inactive) | 190% | -2.53 | 0.0307 | -0.67 | 1.75% (inactive) | -0.45 (inactive) | -0.00012 (inactive) | 0.00515 (inactive) | 21.4% (inactive)
COCCN(CCOC)C(=O)C12CCC(C)(C(=O)C1)C2(C)C (stereo not drawn) | 237 | -4.2% (inactive) | 17.3% (inactive) | 124% | 0.486 | 2.03 | 1.23 | 10.5% (inactive) | -0.458 (inactive) | -5.9e-05 (inactive) | 0.00572 (inactive) | -24.6% (inactive)
CC1(C)CC(NC(=O)C23CCC(C)(/C(=N/O)C2)C3(C)C)CC(C)(C)N1 (stereo not drawn) | 378 | -8.3% (inactive) | -45.2% (inactive) | 179% | -1.2 | 0.0129 | 1.59 | -14% (inactive) | -0.399 (inactive) | -0.000147 (inactive) | 0.00577 (inactive) | -6.59% (inactive)
Cc1cc(N2C(=O)C(=O)/C(=C(/O)c3ccccc3)C2c2cccc(Br)c2)no1 (stereo not drawn) | 298 | -10.2% (inactive) | -43.8% (inactive) | 93.2% | 0.294 | -0.11 | 0.565 | 1.6e-07% (inactive) | -0.473 (inactive) | -3.5e-05 (inactive) | 0.00638 (inactive) | -10.3% (inactive)
COc1cccc(-c2nc(NC(C)C)c3ccccc3n2)c1O | 342 | -2.3% (inactive) | -37.3% (inactive) | 152% | -0.0785 | 0.53 | 0.295 | 1.6e-07% (inactive) | -0.436 (inactive) | -0.000146 (inactive) | 0.00488 (inactive) | 75.4% (active)
CCc1cc(=O)oc2c(CN3CCCC3)c(O)c(Cl)cc12 | 285 | -8.8% (inactive) | -56.3% (inactive) | 98.8% | 1.82 | -0.243 | -0.206 | 21% (inactive) | -0.247 (inactive) | -3.3e-05 (inactive) | 0.0046 (inactive) | -9.29% (inactive)
CC12CCC(C(=O)N(CCC#N)CCC#N)(CC1=O)C2(C)C (stereo not drawn) | 311 | 21.3% (inactive) | -9% (inactive) | 92.1% | -0.914 | 1.07 | 1.43 | -12.3% (inactive) | -0.505 (inactive) | -9.3e-05 (inactive) | 0.00706 (inactive) | 20.6% (inactive)
c1ccc2c(NCC3CCCO3)nc(-c3ccncc3)nc2c1 (stereo not drawn) | 296 | 1.9% (inactive) | -260% (inactive) | 134% | 0.349 | -0.718 | -1.13 | 1.48% (inactive) | -0.516 (inactive) | -3.7e-05 (inactive) | 0.00585 (inactive) | 141% (active)
C=C1C2(C(=O)Nc3nccs3)CCC(C2)C1(C)C (stereo not drawn) | 357 | -0.5% (inactive) | -34.7% (inactive) | 138% | -1.77 | 1.86 | 0.223 | -3.5% (inactive) | -0.4 (inactive) | -0.000131 (inactive) | 0.00676 (inactive) | 0.99% (inactive)
COC(=O)C1=C(C)N=C2SC(C)C(=O)N2C1c1cccs1 (stereo not drawn) | 366 | 3.7% (inactive) | -39.6% (inactive) | 142% | 1.89 | -0.39 | -0.931 | 22.8% (inactive) | -0.426 (inactive) | -0.000101 (inactive) | 0.00597 (inactive) | 14.7% (inactive)
